In the supplement of paper PMC11732987, “Enantioselective OTUD7B fragment discovery through chemoproteomics screening and high-throughput optimisation” (Communications Chemistry, 2025):

How the values were obtained:
Assay in all cases: log2 ratio of Biotin-Ahx-Ub-VS probe labelling (fragment/DMSO); higher = less target engagement (more negative = stronger competition), active = hit call of the paper (q ≤ 0.05, log2 ratio ≤ -1)
Conditions in all cases: compound concentration: 200 uM; treatment time: 3 h
[1] = molecular target: T1, USP42 (UniProt Q9H9J4)
T1 sequence (whole entry): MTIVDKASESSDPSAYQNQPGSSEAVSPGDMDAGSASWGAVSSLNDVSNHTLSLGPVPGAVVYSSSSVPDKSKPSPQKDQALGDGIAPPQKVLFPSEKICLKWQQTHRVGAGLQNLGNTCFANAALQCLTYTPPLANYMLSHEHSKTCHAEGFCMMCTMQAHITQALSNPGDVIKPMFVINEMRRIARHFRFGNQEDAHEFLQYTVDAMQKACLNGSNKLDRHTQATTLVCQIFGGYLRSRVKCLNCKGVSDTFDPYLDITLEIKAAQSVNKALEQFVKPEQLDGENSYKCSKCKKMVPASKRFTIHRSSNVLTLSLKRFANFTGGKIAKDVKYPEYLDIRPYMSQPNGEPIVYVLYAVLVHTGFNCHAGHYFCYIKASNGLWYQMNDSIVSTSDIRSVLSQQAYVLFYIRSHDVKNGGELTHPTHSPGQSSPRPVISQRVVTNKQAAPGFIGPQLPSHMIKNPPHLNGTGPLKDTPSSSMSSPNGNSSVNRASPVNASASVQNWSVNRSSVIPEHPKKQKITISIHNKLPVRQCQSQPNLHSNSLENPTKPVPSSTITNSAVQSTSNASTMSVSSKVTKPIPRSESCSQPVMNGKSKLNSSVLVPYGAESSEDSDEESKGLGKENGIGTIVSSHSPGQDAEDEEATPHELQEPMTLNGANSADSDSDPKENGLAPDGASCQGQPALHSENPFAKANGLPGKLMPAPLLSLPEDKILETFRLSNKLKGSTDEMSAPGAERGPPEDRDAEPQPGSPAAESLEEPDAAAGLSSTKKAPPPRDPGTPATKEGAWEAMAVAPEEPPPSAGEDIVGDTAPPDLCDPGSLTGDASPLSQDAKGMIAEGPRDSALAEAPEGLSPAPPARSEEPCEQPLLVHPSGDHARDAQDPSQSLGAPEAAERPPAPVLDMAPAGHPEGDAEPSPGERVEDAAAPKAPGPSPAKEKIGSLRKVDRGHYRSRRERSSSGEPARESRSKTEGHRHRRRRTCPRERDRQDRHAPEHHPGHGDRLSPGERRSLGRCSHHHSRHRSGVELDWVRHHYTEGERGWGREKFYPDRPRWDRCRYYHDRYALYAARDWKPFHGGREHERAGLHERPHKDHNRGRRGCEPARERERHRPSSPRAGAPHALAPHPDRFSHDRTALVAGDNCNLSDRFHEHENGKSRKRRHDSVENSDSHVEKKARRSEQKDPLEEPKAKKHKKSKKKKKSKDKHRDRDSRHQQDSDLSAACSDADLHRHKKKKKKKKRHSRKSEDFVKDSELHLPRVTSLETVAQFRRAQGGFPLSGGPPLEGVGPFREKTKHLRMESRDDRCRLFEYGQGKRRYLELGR
In short: (§1)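 HEK293T lysate in Tris/CHAPS/IGEPAL buffer with protease inhibitors (495 µg per sample) was given fragment at 200 µM or vehicle for 3 h, in triplicate. It then received Biotin-Ahx-Ub-VS at 0.5 µM final for 1 h. Labelled DUBs were NeutrAvidin-enriched, digested with LysC and trypsin, and run by diaPASEF LC-MS/MS. Values are average log2 fragment/vehicle ratios by unpaired t-test on global-median-normalised Spectronaut quantities of proteins with ≥2 unique peptides.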

[2] = molecular target: USP46 (UniProt P62068)
Chain of USP46 (P62068 whole entry): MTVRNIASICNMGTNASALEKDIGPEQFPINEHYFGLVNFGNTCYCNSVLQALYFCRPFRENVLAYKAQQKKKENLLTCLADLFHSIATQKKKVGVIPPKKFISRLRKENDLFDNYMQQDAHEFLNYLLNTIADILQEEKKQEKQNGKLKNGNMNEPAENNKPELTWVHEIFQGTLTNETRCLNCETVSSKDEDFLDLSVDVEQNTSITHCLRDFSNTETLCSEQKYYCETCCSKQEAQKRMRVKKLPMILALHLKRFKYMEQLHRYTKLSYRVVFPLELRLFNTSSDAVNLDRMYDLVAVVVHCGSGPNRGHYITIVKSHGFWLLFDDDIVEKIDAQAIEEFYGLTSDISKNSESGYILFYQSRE
In short: as §1

[3] = molecular target: T2, USP47 (UniProt Q96K76)
T2 sequence (whole entry): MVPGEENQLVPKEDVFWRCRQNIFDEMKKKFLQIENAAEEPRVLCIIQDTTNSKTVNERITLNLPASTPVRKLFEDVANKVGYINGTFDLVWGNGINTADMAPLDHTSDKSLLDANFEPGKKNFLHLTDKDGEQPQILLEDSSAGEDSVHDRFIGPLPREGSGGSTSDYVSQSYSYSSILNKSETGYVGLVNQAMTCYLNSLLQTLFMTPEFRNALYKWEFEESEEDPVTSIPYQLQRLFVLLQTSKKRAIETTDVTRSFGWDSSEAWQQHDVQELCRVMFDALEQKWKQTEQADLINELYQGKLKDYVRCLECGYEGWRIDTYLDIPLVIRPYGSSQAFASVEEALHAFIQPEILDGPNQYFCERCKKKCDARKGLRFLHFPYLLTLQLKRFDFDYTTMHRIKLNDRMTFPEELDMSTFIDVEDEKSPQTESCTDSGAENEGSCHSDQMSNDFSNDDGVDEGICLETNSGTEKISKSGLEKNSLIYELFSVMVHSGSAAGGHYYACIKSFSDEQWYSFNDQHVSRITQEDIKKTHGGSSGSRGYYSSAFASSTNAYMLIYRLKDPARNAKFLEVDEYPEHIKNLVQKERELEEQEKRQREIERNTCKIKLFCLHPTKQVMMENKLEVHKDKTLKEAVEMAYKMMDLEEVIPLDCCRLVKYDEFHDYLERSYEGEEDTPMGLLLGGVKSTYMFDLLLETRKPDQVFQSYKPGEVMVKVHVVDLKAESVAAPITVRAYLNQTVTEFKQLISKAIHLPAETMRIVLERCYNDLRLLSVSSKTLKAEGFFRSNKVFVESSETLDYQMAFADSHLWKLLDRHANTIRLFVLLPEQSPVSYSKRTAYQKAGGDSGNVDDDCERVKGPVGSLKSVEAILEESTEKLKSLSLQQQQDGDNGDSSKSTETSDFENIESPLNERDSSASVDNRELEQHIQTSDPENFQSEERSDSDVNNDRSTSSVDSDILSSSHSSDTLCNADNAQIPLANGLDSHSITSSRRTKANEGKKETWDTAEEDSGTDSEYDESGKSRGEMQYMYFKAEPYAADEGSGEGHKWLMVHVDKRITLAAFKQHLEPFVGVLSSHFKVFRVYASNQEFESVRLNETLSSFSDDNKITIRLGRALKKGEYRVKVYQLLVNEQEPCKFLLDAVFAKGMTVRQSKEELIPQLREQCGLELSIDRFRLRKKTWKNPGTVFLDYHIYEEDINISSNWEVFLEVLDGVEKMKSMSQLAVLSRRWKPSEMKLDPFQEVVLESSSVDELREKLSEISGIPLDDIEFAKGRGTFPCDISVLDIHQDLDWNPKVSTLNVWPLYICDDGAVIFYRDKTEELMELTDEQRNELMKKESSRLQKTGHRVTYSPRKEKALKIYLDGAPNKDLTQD
In short: as §1

[4] = molecular target: T3, USP48 (UniProt Q86UV5)
T3 sequence (whole entry): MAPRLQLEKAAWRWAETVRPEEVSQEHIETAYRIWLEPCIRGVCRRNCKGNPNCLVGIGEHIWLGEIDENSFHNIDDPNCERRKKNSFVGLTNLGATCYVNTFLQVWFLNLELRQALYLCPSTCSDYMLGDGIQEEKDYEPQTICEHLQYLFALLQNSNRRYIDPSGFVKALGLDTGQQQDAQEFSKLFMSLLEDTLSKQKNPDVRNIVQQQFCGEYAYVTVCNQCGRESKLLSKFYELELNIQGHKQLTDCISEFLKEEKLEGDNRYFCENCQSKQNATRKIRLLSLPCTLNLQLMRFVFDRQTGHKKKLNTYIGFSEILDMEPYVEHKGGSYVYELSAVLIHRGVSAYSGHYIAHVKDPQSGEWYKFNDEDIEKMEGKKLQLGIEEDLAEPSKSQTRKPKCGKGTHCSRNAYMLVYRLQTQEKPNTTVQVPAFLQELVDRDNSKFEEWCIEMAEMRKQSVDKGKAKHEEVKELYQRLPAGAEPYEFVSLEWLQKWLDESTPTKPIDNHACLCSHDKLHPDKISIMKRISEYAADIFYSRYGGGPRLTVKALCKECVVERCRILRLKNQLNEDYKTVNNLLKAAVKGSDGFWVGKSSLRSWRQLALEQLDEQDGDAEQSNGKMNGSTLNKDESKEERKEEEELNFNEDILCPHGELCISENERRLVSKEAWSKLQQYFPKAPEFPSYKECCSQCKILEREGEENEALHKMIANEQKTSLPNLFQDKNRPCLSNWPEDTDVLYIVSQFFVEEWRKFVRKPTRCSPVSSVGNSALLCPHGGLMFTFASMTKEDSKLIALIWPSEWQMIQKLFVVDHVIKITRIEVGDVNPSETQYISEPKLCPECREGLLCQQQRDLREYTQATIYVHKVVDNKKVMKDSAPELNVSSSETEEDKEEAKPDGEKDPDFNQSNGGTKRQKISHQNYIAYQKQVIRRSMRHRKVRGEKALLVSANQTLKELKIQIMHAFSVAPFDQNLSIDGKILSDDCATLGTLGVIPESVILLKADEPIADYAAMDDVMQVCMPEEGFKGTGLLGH
In short: as §1

[5] = molecular target: T4, USP5 (UniProt P45974)
T4 sequence (whole entry): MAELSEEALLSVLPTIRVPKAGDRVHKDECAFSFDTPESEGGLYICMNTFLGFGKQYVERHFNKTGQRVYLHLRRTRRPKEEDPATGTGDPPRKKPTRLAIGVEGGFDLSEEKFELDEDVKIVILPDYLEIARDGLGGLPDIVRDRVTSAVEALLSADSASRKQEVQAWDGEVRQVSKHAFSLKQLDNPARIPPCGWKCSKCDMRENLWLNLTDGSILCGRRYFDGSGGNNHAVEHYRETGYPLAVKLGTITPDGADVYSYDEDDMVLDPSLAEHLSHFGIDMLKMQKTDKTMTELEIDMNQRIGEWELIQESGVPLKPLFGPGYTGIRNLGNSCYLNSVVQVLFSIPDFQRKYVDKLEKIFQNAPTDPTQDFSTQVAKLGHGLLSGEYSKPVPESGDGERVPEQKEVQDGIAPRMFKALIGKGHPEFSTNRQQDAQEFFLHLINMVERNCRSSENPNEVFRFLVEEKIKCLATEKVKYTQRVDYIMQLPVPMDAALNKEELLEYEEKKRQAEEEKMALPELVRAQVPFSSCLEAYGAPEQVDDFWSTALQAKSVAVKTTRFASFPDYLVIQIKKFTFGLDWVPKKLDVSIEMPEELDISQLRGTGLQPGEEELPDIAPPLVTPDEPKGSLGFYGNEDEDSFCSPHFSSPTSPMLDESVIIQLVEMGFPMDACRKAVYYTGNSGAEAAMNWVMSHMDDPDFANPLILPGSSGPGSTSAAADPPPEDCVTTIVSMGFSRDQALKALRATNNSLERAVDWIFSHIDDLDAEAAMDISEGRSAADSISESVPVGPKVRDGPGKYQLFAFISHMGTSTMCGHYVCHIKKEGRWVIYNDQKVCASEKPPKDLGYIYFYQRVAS
In short: as §1

[6] = molecular target: USP54 (UniProt Q70EL1)
In short: as §1

[7] = molecular target: USP7 (UniProt Q93009)
Chain of USP7 (Q93009 whole entry, looked up): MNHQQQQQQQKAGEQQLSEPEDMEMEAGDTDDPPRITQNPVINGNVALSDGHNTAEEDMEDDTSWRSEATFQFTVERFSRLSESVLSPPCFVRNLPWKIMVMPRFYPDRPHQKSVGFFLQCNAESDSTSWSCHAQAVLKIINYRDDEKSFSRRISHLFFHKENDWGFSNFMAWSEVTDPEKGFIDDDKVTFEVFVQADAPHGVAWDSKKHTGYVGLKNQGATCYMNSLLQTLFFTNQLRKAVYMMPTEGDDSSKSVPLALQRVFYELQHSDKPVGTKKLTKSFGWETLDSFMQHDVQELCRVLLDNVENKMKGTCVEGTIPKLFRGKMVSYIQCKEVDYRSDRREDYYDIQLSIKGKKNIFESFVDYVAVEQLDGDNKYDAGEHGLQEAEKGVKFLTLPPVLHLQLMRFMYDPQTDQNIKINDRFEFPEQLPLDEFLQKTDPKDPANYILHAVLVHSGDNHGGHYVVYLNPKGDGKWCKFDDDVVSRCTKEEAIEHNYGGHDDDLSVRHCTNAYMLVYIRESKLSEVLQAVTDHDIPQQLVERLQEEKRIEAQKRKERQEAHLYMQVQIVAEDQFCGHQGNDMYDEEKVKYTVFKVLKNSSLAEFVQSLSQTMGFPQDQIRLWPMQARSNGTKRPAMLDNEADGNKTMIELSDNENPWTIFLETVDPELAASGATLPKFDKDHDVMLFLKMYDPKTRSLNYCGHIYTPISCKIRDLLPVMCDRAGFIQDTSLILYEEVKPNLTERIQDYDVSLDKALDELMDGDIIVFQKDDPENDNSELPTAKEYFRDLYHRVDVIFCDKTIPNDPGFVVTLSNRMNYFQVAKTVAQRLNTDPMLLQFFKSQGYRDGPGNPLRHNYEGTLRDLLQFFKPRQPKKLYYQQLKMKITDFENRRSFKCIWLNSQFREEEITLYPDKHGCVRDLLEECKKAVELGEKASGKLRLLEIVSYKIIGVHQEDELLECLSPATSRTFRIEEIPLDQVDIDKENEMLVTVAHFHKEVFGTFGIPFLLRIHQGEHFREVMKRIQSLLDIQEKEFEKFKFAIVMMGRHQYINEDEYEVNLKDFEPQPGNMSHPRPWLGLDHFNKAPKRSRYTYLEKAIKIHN
In short: as §1

[8] = molecular target: T5, USP8 (UniProt P40818)
T5 sequence (whole entry): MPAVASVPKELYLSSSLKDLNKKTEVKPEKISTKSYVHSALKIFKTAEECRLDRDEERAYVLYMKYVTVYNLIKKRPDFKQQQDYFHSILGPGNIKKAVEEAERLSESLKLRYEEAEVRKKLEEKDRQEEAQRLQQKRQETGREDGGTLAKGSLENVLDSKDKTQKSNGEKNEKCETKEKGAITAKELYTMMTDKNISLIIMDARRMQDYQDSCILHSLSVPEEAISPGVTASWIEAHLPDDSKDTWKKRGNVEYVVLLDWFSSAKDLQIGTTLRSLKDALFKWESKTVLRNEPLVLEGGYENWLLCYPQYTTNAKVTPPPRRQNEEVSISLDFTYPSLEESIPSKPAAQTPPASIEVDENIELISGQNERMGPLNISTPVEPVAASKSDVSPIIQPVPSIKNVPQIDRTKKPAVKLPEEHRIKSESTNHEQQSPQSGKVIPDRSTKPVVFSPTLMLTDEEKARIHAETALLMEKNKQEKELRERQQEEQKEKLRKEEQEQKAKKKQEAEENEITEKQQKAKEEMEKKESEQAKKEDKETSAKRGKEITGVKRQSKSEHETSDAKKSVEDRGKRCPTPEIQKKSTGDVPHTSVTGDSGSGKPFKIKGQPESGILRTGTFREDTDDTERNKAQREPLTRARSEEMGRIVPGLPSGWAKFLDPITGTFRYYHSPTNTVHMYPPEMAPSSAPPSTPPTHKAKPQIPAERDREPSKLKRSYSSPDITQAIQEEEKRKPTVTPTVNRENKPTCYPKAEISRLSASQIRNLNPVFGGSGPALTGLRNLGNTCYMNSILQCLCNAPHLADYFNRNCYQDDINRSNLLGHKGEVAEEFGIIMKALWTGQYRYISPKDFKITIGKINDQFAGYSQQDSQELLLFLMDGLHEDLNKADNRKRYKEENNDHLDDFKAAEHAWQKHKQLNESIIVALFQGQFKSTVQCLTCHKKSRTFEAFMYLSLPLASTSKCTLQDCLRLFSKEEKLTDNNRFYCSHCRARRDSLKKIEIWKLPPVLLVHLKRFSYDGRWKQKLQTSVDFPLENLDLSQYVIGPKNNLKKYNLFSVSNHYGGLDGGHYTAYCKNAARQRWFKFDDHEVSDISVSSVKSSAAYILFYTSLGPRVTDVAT
In short: as §1

[9] = molecular target: USP9X (UniProt Q93008)
Chain of USP9X (Q93008 whole entry): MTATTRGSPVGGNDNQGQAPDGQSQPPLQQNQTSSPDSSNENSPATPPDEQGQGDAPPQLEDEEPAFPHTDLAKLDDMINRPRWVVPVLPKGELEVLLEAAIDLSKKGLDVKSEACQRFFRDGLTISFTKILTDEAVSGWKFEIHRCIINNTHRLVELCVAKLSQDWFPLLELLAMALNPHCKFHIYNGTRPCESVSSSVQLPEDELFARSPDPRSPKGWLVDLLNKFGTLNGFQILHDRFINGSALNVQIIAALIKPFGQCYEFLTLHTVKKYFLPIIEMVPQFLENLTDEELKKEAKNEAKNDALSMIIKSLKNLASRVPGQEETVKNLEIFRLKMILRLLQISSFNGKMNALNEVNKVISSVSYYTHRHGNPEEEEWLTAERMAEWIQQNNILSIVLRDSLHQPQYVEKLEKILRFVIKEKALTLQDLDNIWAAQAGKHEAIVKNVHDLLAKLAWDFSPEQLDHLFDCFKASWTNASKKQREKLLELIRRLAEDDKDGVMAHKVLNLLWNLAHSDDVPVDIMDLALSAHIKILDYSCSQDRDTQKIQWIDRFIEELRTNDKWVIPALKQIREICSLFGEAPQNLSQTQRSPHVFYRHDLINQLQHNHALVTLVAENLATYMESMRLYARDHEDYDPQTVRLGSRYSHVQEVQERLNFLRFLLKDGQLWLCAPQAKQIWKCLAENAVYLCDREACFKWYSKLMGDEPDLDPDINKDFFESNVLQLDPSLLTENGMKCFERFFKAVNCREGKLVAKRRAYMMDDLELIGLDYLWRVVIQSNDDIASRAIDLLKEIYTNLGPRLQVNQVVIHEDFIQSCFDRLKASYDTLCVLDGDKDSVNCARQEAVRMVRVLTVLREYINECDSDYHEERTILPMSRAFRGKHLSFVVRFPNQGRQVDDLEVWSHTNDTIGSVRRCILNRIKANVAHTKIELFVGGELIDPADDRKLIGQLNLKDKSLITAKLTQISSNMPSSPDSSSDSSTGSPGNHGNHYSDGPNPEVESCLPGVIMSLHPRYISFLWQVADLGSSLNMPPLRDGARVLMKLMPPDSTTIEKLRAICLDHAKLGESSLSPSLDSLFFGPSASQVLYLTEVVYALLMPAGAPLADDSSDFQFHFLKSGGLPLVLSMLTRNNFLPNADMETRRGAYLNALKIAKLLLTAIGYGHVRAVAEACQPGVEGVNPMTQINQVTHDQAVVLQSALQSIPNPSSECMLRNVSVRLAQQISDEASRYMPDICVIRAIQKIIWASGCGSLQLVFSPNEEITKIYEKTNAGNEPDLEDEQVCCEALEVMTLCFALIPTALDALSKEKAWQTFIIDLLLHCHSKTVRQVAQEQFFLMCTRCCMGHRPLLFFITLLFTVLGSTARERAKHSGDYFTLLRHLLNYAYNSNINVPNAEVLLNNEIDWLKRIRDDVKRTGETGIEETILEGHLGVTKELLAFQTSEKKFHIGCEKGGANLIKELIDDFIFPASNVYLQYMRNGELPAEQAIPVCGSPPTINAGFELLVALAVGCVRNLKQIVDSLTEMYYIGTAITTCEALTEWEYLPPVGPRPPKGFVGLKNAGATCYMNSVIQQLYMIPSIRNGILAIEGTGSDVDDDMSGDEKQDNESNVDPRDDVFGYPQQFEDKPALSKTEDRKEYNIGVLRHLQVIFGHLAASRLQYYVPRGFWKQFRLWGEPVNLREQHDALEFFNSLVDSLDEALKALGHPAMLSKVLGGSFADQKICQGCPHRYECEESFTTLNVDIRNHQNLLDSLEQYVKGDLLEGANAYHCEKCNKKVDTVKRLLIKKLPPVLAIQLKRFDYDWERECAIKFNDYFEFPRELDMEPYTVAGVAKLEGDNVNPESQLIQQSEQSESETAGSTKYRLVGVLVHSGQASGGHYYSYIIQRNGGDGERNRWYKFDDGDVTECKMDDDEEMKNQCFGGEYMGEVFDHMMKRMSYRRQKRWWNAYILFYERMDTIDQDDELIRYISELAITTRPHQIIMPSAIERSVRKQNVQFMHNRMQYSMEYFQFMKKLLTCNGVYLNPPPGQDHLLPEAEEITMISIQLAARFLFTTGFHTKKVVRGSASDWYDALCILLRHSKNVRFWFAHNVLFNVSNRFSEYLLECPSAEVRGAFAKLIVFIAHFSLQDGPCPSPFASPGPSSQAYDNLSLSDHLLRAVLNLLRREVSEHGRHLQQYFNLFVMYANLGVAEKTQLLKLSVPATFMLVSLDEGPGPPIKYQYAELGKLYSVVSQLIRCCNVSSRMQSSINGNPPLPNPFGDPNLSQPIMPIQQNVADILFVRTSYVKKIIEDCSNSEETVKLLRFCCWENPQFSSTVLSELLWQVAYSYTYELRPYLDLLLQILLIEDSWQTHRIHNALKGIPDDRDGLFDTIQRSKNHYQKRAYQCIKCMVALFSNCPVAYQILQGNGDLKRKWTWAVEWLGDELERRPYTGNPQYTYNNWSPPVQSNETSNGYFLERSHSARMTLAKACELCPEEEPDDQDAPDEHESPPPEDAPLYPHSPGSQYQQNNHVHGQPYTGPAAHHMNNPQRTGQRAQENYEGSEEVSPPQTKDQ
In short: as §1

[10] = molecular target: UniProt O00487
Chain of UniProt O00487 (O00487 whole entry): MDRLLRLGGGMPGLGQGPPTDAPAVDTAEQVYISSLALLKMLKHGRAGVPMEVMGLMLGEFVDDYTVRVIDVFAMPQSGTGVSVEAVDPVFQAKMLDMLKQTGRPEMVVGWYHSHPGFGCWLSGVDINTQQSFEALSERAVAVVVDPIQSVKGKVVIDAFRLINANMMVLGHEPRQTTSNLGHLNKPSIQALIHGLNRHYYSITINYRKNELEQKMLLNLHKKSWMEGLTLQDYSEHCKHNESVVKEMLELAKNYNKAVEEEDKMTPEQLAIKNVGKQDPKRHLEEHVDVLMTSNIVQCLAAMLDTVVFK
In short: as §1

Measured: log2 ratio of Biotin-Ahx-Ub-VS probe labelling

Cc1ccc(N2CCC(NC(=O)CCl)C2=O)cc1 (stereo not given)
inactive: [1] -0.0605 | [2] 0.123 | [3] -0.186 | [4] 0.139 | [5] 0.412 | [6] 0.213 | [7] -0.0706 | [8] 0.0227 | [9] -0.0231 | [10] -0.129
